The panel holds about 83,000 compounds, 20% with a hit somewhere; the sample as a whole holds those more often.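 Treatment: one concentration, 48 hours, 96-well format. Scoring: percent growth, with anything below 10 considered active.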 Unmarked numbers belong to inactive results. Activity calls are given as the source filed them.
Tests used:
Experiment in all cases: NCI-60 one-dose screen, 48 h (100 = growth as untreated, 0 = no growth, -100 = all killed)
Conditions in all cases: 10 µM unless noted
DU-145 prostate = tested on: DU-145 prostate
K-562 leukemia = tested on: K-562 leukemia
MALME-3M melanoma = tested on: MALME-3M melanoma
MDA-MB-231 breast = tested on: MDA-MB-231 breast
RXF 393 renal = tested on: RXF 393 renal
SF-268 CNS = tested on: SF-268 CNS
SF-295 CNS = tested on: SF-295 CNS
SF-539 CNS = tested on: SF-539 CNS
UACC-257 melanoma = tested on: UACC-257 melanoma
M14 melanoma = tested on: M14 melanoma

Row | Structure (SMILES) | growth (DU-145 prostate) | growth (K-562 leukemia) | growth (MALME-3M melanoma) | growth (MDA-MB-231 breast) | growth (RXF 393 renal) | growth (SF-268 CNS) | growth (SF-295 CNS) | growth (SF-539 CNS) | growth (UACC-257 melanoma) | growth (M14 melanoma)
1 | CC(=O)N1N=C(c2ccc(Nc3nc(NCCO)nc(NCCO)n3)cc2)CC1c1ccc(Cl)cc1 (stereo unspecified) | 98.6% | 119% | 91% | 92.5% | 108% | 100% | 96.6% | 90.2% | 91.8% | 98.9%
2 | ICCC(c1ccccc1)(c1ccccc1)c1ccccc1 | 79.1% | -9.2% (active) | -43.4% (active) | 41.7% | 28.4% | 62.7% | 51.3% | 10.6% | -62.8% (active) | -76.2% (active)
3 | COc1cc(/C=C/C(=O)c2c(C)n([O-])c3ccccc3[n+]2=O)cc(OC)c1OC | 32.6% | 21.8% | 66.2% | 78.9% | 53.9% | 43.6% | 46.8% | 75.5% | 54.4% | 60.2%
4 | COc1ccc(C2=NN(C=O)C(c3cccc(Nc4ccnc5cc(Cl)ccc45)c3)C2)cc1 (stereo unspecified) | 33.2% | 6.65% (active) | 25.2% | 42.4% | 17.2% | 41.2% | 0.467% (active) | 9.03% (active) | 23.2% | 19.1%
5 | CCn1cnc(C[C@H](NC(=O)[C@H](CCCCNC(=O)Nc2cc(C(F)(F)F)cc(C(F)(F)F)c2)NC(=O)Nc2cc(C(F)(F)F)cc(C(F)(F)F)c2)C(=O)OC)c1 | -69.5% [100 µM] (active) | -80.2% [100 µM] (active) | -69.6% [100 µM] (active) | -100% [100 µM] (active) | -47.2% [100 µM] (active) | -53.5% [100 µM] (active) | -97.4% [100 µM] (active) | -66.4% [100 µM] (active) | -59.1% [100 µM] (active) | -97.4% [100 µM] (active)
6 | COc1cc(/C=C/C(=O)CC(=O)/C=C/c2ccc(OC(=O)CCNC34CC5CC(CC(C5)C3)C4)c(OC)c2)ccc1OC(=O)CCNC12CC3CC(CC(C3)C1)C2 | -7.16% (active) | 7.62% (active) | 38.6% | 52.4% | -37.7% (active) | 16.5% | 51% | -18.2% (active) | 73.9% | 16.5%
7 | Cc1ccccc1NC(=O)NC(CC(N)=O)c1ccc2c(c1)nc(-c1cccc(Oc3ccc(C(C)(C)C)cc3)c1)n2CCCN1CCCCC1C (stereo unspecified) | 68.2% | -44.6% (active) | -52.6% (active) | 28.1% | 25.1% | 46.7% | 83.5% | 13.1% | -71.3% (active) | -81.8% (active)
8 | O=C(NN1C(=O)c2cc(C(=O)O)c(C(=O)O)cc2C1=O)c1ccncc1 | 144% | 62.4% | 76.8% | 80.6% | 127% | 93.5% | 102% | 112% | 114% | 
9 | Cc1cc(C)nc(NS(=O)(=O)c2ccc(Nc3nc4nc(SCc5ccccc5)nc(-c5ccc(O)cc5)c4c(=O)[nH]3)cc2)n1 | 136% | 84.2% | 67.7% | 93.8% | 78.6% | 84% | 83.3% | 98.9% | 113% | 
10 | Cc1ccc(-c2csc(N)n2)cc1 | 123% | 94.4% | 124% | 96.6% | 110% | 101% | 110% | 102% | 79.9% | 102%
11 | O=c1ccn(C2CC=C(CO)O2)c(=O)[nH]1 (stereo unspecified) | 108% | 92.8% | 80.9% | 104% | 8.91% (active) | 109% | 92.9% | 99.8% | 78.3% | 81.4%
12 | Cc1ccc2c(c1)C(=O)/C(=C\Nc1ccc(C(N)=O)cc1)C(O)O2 (stereo unspecified) | 107% | 97.7% | 86.7% | 83.1% | 111% | 82.8% | 94% | 99.8% | 118% | 
13 | CCCCCN(CCCCC)CCCNc1c2c(nc3ccc(Cl)cc13)CCCC2 | 66.6% | 14.2% | 35.5% | 18.5% | 57.1% | 76.1% | 37.8% | 47% | 13.2% | 
14 | CC(=O)OC1Oc2cc(C)c(C)cc2-c2oc(=O)c(-c3ccccc3)cc21 (stereo unspecified) | 15% | -0.66% (active) | -4.37% (active) | 43.7% | -35.3% (active) | 36.8% | -39.9% (active) | -37.1% (active) | 74.5% | 
15 | CC(C)Sc1nc(Cl)c(C#N)c(-c2ccc(F)cc2)n1 | 113% | 16.2% | 100% | 111% | 116% | 106% | 108% | 96.5% | 118% | 94.5%
16 | O=CNc1ccc2c(c1)Cc1cc([N+](=O)[O-])ccc1-2 | 0.835% (active) | 21.3% | 11.4% | 34.4% | -14.6% (active) | 42% | 16.3% | 27.9% | 59.3% | -15.7% (active)
17 | N#Cc1ccc(-c2csc(Nc3ccc4nc5n(c(=O)c4c3)CCC5)n2)cc1 | 109% | 96.8% | 102% | 104% | 106% | 106% | 98.2% | 101% | 108% | 103%
18 | COc1cc(/C=N/NC(=O)c2ccc(C(F)(F)F)nc2Nc2cc(Cl)ccc2C)cc(OC)c1OC | 154% | 83.8% | 61.8% | 86.3% | 77.7% | 88.9% | 70.9% | 103% | 112% | 
19 | CCOC1Oc2ccccc2C(=O)/C1=N/c1nccs1 (stereo unspecified) | 101% | 84.9% | 51.9% | 78.1% | 102% | 76.9% | 93.5% | 93.9% | 112% | 
20 | OCc1n(Cc2ccc3ccccc3c2)cc[n+]1Cc1ccc2ccccc2c1 | 84.7% | 22.7% | 38.1% | 51.4% | 57.3% | 60.7% | 79.2% | 68.3% | 18.3% | 41.7%
21 | Cc1[nH]ccc2cc3nc4ccccc4c3cc12 | 34.4% | 12.1% | 29.8% | 26.3% | 17.5% | 40% | 20.1% | 34% | 39.9% | 38%
22 | O=C1c2cccc(NCCN=Cc3ccccc3O)c2C(=O)c2c(NCCN=Cc3ccccc3O)cccc21 | 16% | 38% | 21.8% | 21% | 33.9% | 7.05% (active) | 49.8% | 22.4% | 94.6% | 
23 | C[C@H]1O[C@@H](O[C@H]2[C@@H](O)C[C@H](O[C@H]3[C@@H](O)C[C@H](O[C@H]4CC[C@]5(C)C6C[C@@H](O)[C@]7(C)[C@@H](C8=CC(=O)OC8)CC[C@]7(O)C6CC[C@@H]5C4)O[C@@H]3C)O[C@@H]2C)C[C@H](O)[C@@H]1O (stereo partly specified) | -100% (active) | -24.2% (active) | -57.2% (active) | -83.6% (active) | -22.4% (active) | -100% (active) | -99.9% (active) | -96.2% (active) | -100% (active) | -81.6% (active)
24 | CCOC(=O)C(Br)=P(c1ccccc1)(c1ccccc1)c1ccccc1 | 124% | 105% | 94.3% | 92.6% | 79.9% | 120% | 110% | 101% | 98.9% | 111%
25 | Cc1ccc(/C=C/C(=O)c2ccc(F)cc2)s1 | 90.8% | 38.1% | 78.9% | 105% | 84.8% | 92.2% | 88.5% | 103% | 90.3% | 95.1%
26 | Cc1cc(=O)[nH]c(/C(=N/Nc2ccccc2)C(=O)c2ccc(Cl)cc2)n1 | 105% | 52.7% | 114% | 102% | 28.5% | 117% | 75.7% | 92.3% | 103% | 97.1%
27 | COC(=O)c1cc2oc(/C=N\NC(=O)c3cc4oc(C)c(C)c4[nH]3)cc2[nH]1 | 147% | 84.1% | 82.5% | 107% | 101% | 106% | 84.2% | 101% | 114% | 
